The panel holds about 83,000 compounds, 20% with a hit somewhere; the sample as a whole holds those more often.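 Single-concentration screen, 48 h exposure, 96-well plates. Endpoint: percent growth. Below 10 = active.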 Calls of active or inactive are those of the source.
Each molecule was assayed on MDA-MB-468 breast (assay: NCI-60 one-dose screen, 48 h (100 = growth as untreated, 0 = no growth, -100 = all killed)). Details: 10 µM unless noted.

Compound | growth
Cc1c(O)c(=O)ccn1C1CCC(CC2CCC(n3ccc(=O)c(O)c3C)CC2)CC1 (stereo unspecified) | 0.337% (active)
COc1ccc(CCl)c(C)c1OC | 109% (inactive)
CC(C)c1ccc(Nc2ccc3c(OCCCN4CCN(C)CC4)cccc3n2)cc1 | 66% (inactive)
O=C1CC(=O)OC(c2ccc([N+](=O)[O-])cc2)O1 | -49.7% (active)
CCOc1ccccc1/C=N/N1CCCCCC1 | 108% (inactive)
CCCCn1c(-c2ccc(F)cc2)nc2cc(OC)c(OC)cc2c1=O | 115% (inactive)
COc1cc2ncnc(Nc3ccc(S(=O)(=O)Nc4nccs4)cc3)c2cc1OCCCN1CCOCC1 | 107% (inactive)
CCN(CC)c1ccc2c(c1)Oc1nc(N)c(C#N)c(N)c1C2Sc1ccc(OC)cc1 (stereo unspecified) | -35.3% (active)
O=C(O)c1ccc(-n2cc(CNc3cc(F)c(F)c(F)c3)c(-c3ccc(F)cc3)n2)cc1 | 115% (inactive)
Cc1cc(C#Cc2ccccc2)ccc1-n1c(/C=C/c2cc(O)ccc2O)nc2ccccc2c1=O | -36.5% (active)
COc1cc(Cn2c(-c3ccccc3)cc3c2-c2oncc2CC3)cc(OC)c1 | -21.4% (active)
NS(=O)(=O)c1ccc(Br)cc1 | 102% (inactive)
O=C(/C=C/c1cccnc1)c1ccccc1 | 99.2% (inactive)
O=C(CCCCCCN1CC(=O)N2[C@@H](c3cc(F)cc(F)c3)c3[nH]c4ccccc4c3C[C@H]2C1=O)NO | 50.4% (inactive)
Cc1ccc(-c2nnc(COc3ccc(-c4nnc(N)s4)cc3)o2)cc1 | 72.7% (inactive)
Cc1ccc(Nc2nnc(-c3cc(-c4ccncc4)n(-c4ccccc4)n3)s2)cc1 | 48.7% (inactive)
